# KB-3-1 tox = qHTS assay for MDR1-selective chemotherapeutics: Primary screen using the parental adenocarcinoma cell KB-3-1; actives 1.4% (n = 400,000); KB-3-1 viability, CellTiter-Glo ATP luminescence, 72 h; Potency, µM (highest dose often 46.1 µM), usual class: cytotoxic; also: nearly all actives have a fitted effect of over 60% in size
#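 Multi-concentration cytotoxicity screen in KB-3-1 cells grown in DMEM lacking phenol red with 10% FBS. After 72 h at 37 °C with compound, ATP-dependent luminescence was recorded.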
# HT1080 IDH1KD tx = qHTS for induction of synthetic lethality in tumor cells producing 2HG: qHTS for the HT-1080-IDH1KD cell line; HT-1080 IDH1 knockdown viability, ATP luminescence, 48 h; Potency, µM (highest dose often 46.1 µM), for the others: top-dose activity, negative = toxicity, most hits filed as cytotoxic; actives 2% (n = 360,000); AID 686971, 2013;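 also: 0% = DMSO wells and -100% = cell-free medium wells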
#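 HT-1080-IDH1KD cells (IDH1 knocked down), 750/well in RPMI with 5% FBS, treated with compound 48 h at 37 degrees C. Viability by CellTiter-Glo luminescence, normalised to DMSO and no-cell wells; concentration-response curves classed.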
# HT1080-NT tox = qHTS for induction of synthetic lethality in tumor cells producing 2HG: qHTS for the HT-1080-NT fibrosarcoma cell line; actives 1.6% (n = 360,000); AID 686970, 2013; HT-1080-NT fibrosarcoma viability, CellTiter-Glo ATP luminescence, 48 h; Potency, µM (titrated, usually from 46.1 µM), without a hit: at the top dose activity, negative = less viability, hits mostly cytotoxic;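 also: NT is the 2HG producing partner of a matched IDH1 knockdown line; 0% = DMSO-treated cells and -100% = media-only wells without cells; nearly all actives have a fitted effect of over 55% in size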
#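 A 48-hour cytotoxicity screen used HT-1080-NT cells plated 2 hours before compound delivery. ATP-based CellTiter-Glo luminescence measured viability, normalized to DMSO and no-cell controls.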
# KB-V1 MDR tox = qHTS assay for MDR1-selective chemotherapeutics: Primary screen using the drug-selected MDR subline cells KB-V1; KB-V1 MDR cells viability, CellTiter-Glo, 72 h; Potency, µM (doses to about 46.1 µM), hits mostly cytotoxic; actives 3.4% (n = 400,000); also: nearly all actives have a fitted effect of over 60% in size
#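 Following 72 h at 37 degrees C with compound, KB-V1 cell viability was read by CellTiter-Glo luminescence, medium being phenol-red-free DMEM plus 10% FBS; concentration-response parameters came from normalized, curve-fitted qHTS data.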
# The depositor's hits bear a star; i = inactive; ? = inconclusive; · = no result given; [ ] = remark or other dose. Hits are enriched below; roughly 5.7% of the tested compounds scored in any of these assays. Calls follow the shape of the dose curve; as a rule, active = well fitted curve in the direction sought with a large enough effect; inconclusive = small, poorly fitted or top-dose-only effect, or another doubt; inactive = no such curve, though single readings can be large; an effect the other way counts as inactive or inconclusive. Unless noted, % is scaled to controls: 0 for no effect and ±100 for the full control effect; potency is read from the fitted curve at half-maximal effect.
SMILES,KB-3-1 tox,HT1080 IDH1KD tx,HT1080-NT tox,KB-V1 MDR tox
O=C(Cn1cnc2ccccc2c1=O)N1CCN(Cc2ccccc2)CC1,i,-2.0%,-1.1%,23.1µM*
Cc1ccc(/C=N/NC(=O)C2COc3ccccc3O2)s1 (stereo unspecified),2.06µM*,1.84µM*,?,?
COc1cc2nc(NCCCN3CCN(C)CC3)n3nc(-c4ccccc4)nc3c2cc1OC,?,?,16.4µM*,?
Cc1ccc(C(=O)N2CC(=O)Nc3ccc(F)cc3C2c2ccc(F)cc2)cc1[N+](=O)[O-] (stereo unspecified),i,-19.7%,-15.3%,i
CCOC(=O)c1cn2nc(-c3ccc(OC)cc3)cc2nc1C1CCN(C(=O)OC(C)(C)C)CC1,i,4.3%,9.1%,6.51µM*
CC(=O)NC(c1ccccc1)c1cc([N+](=O)[O-])c2cccnc2c1O (stereo unspecified),?,13µM*,?,?
Cc1cc(C)cc(Cn2c(C)c(C(=O)N(C)Cc3ccc(F)cc3)sc2=O)c1,i,?,-25.7%,?
CN1CCN(S(=O)(=O)c2ccc(C(=O)NC3CCCCC3)cc2)CC1,i,-4.6%,-0.3%,i
COc1ccc(-n2c(SCCC#N)nnc2-c2cc(Cl)ccc2OC)cc1Cl,?,29.1µM*,?,?
COc1ccc(C(CNC(=O)Cc2ccc(-c3ccccc3)cc2)N(C)C)cc1 (stereo unspecified),i,20.6µM*,18.4µM*,i
CCCCN(CC)CCCNC(=O)c1nn(-c2ccc(OC)cc2)c(=O)c2c1c1ccccc1n2C,i,·,·,i
CCOc1ccc(S(=O)(=O)N2CCC(N3CCN(Cc4ccc(F)cc4)C(=O)C3=O)CC2)cc1,i,·,·,i
CC(C)OCCCNc1ncnc2c1[nH]c1ccccc12,7.31µM*,?,?,?
CC1=CC(C)(C)Nc2ccc(OS(=O)(=O)c3ccc(C)cc3)cc21,i,-18.0%,-0.2%,14.6µM*
CCOC(=O)c1c(C)[nH]c(C)c1S(=O)(=O)N1CCC(C(=O)NCc2ccc(N(C)C)cc2)CC1,i,·,·,i
NNC(=O)c1[nH]c2ccccc2c1-c1ccccc1,?,1.3µM*,?,i
COc1ccc(-n2nnnc2SCC(=O)c2ccc3c(c2)OCCO3)c(OC)c1,i,23.3%,6.5%,9.2µM*
C[C@H](CO)N1C[C@H](C)[C@@H](CN(C)S(=O)(=O)c2ccc(Cl)cc2)Oc2ccc(NS(=O)(=O)c3ccccc3)cc2CC1=O,i,?,-22.2%,?
CCCc1c(C(=O)N/N=C(\C)c2ccccn2)nnn1-c1nonc1N,5.8µM*,?,?,?
Cc1onc(-c2ccccc2)c1C(=O)OCCOc1ccccc1F,i,-11.0%,-18.9%,?
O=C(N/N=C/c1ccco1)C1CC1(c1ccccc1)c1ccccc1 (stereo unspecified),i,-4.8%,8.7%,20.6µM*
Cc1cc(Br)ccc1NC(=O)CCS(=O)(=O)c1cccc2nsnc12,i,·,·,i
O=c1c2[nH]c3ccccc3c2ncn1CCC1=CCCCC1,i,17.1%,16.9%,i
CCN(CC)c1ccc(NC(=O)COc2ccccc2C)cc1S(=O)(=O)Nc1ccccc1OC,i,16.1%,17.6%,?
C=CC1CN2CCC1CC2[C@@H](O)c1ccnc2ccc(OC)cc12 (stereo partly specified),i,·,·,i
SMILES,KB-3-1 tox,HT1080 IDH1KD tx,HT1080-NT tox,KB-V1 MDR tox
Cc1ccc(-n2ncc(C(=O)NCCc3ccccc3)c2C2CCN(C(=O)OC(C)(C)C)CC2)c(C)c1,?,·,·,i
CN(CCCNC(=O)c1cc2c(Cl)nc3ccccc3c2s1)Cc1ccccc1,i,16.4µM*,16.4µM*,i
CCOc1ccc2ncc(S(=O)(=O)c3ccc(C)cc3)c(N3CCC4(CC3)OCCO4)c2c1,?,-5.0%,-9.0%,4.11µM*
COc1ccc(OC)c(S(=O)(=O)Nc2ccc(-c3ccc4nncn4n3)cc2)c1,18.4µM*,16.4µM*,23.1µM*,i
CCS(=O)(=O)N1CC(=O)N(c2ccc(Cl)cc2C)C(C)(C(=O)NC2CCCCC2)C1 (stereo unspecified),i,·,·,i
Cc1ccc(NC(=O)c2csc(-c3ccccc3)c2C)cc1,i,?,?,i
COc1cc(/C=C(\C#N)C(=O)NCC2CCCO2)ccc1O (stereo unspecified),i,10.7%,5.8%,?
Cc1oncc1-c1csc(-c2ccccc2Cl)n1,?,-1.6%,16.5%,13µM*
CC(=O)Nc1cc(-c2ccc(C(=O)NC3CC3)cc2)cn2c(-c3cccc(C(C)=O)c3)cnc12,i,?,14.6µM*,i
COc1cccc(C(=O)Cn2c(=N)n(C)c3ccccc32)c1,10.3µM*,?,?,i
CCN(CC)CCn1c(NS(=O)(=O)c2ccc(C)cc2)nc2ccccc21,i,-2.3%,-7.2%,20.6µM*
C=C1Nc2ccccc2C(=O)N1c1ccc(C(=O)N2CCN(C(=O)c3ccco3)CC2)cc1,?,·,·,i
CC1CC(C)(C)CC2(C1)NC(=O)N(CC(=O)OCc1ccc(Br)cc1)C2=O (stereo unspecified),i,?,-5.4%,16.4µM*
COc1ccccc1Cn1cc(C(=O)c2ccc(C)cc2)c(=O)c2cc(C)ccc21,i,·,·,i
O=S(=O)(Cc1ccc(Cl)cc1)c1ncc(CO)n1Cc1ccccc1,i,-8.6%,7.0%,i
O=C(CN(CCc1ccccc1)S(=O)(=O)c1ccc(Cl)cc1)N/N=C/c1ccc2c(c1)OCO2,i,-7.8%,-0.2%,9.2µM*
CCOC(=O)c1cnc(-n2nc(C)cc2C)nc1Nc1ccc(C)cc1,i,1.5%,7.2%,1.03µM*
O=S(=O)(c1ccc(NC(=S)NCCC(c2ccccc2)c2ccccc2)cc1)N1CCOCC1,?,?,-27.0%,?
O=S(=O)(c1ccccc1Cl)N1CCN(c2nc(-c3cccs3)nc3ccccc23)CC1,·,7.7%,28.9%,·
Cc1ccc(C(=O)N/N=C/c2ccc(-c3ccccc3[N+](=O)[O-])o2)cn1,i,-7.9%,-13.0%,i
CCc1ccc2oc(-c3ccc(OC)cc3)cc(=Nc3c(C)n(C)n(-c4ccccc4)c3=O)c2c1,?,-1.3%,-0.1%,9.2µM*
CC(=O)Nc1ccccc1OC1=N[S+](=O)([O-])c2ccccc21,?,·,·,i
O=C(NCc1ccc2c(c1)OCO2)c1nc(S(=O)(=O)Cc2ccccc2F)ncc1Cl,i,?,16.4µM*,i
COc1ccccc1N1CCN(C(=O)c2nn(-c3ccccc3OC)c(=O)c3ccccc23)CC1,i,-0.9%[9.24 µM],2.8%,?

# Bioassay records (PubChem)
